According to PubChem BioAssay:
The source made the active and inactive calls. Unless noted, the rule behind the calls is not given here.

Tests used:
[1] = HepG2 liver cancer cell viability effects, profiling panel, resazurin fluorescence, 24 h, PK04 Diversity Set (AID 1172); conditions: higher = more signal
[2] = basal S. cerevisiae growth modulation, no modifier, primary screen, OD600, strain BY4716, 24 h, basal condition (AID 1173); conditions: OD600, 24 h, higher = more signal, called active from +8 up or from −8 down
[3] = MM1S myeloma cell viability, profiling panel, resazurin fluorescence, basal, 24 h, PK04 Diversity Set (AID 1174); conditions: higher = more signal, called active from +8 up or from −8 down;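 note: MM1S multiple myeloma cell line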
[4] = target: Dihydroorotate dehydrogenase (quinone), mitochondrial (Plasmodium falciparum (isolate 3D7)) (UniProt Q08210); experiment: PfDHODH enzyme inhibitors, primary screen, biochemical, C-terminal His tag, absorbance 600 nm (AID 1175); conditions: DCIP absorbance 600 nm, higher = more signal, called active from +8 up or from −8 down;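 note: recombinant parasite enzyme with a five histidine tag at its C terminus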
Dihydroorotate dehydrogenase (quinone), mitochondrial (Plasmodium falciparum (isolate 3D7)), sequence (Q08210 whole entry, looked up): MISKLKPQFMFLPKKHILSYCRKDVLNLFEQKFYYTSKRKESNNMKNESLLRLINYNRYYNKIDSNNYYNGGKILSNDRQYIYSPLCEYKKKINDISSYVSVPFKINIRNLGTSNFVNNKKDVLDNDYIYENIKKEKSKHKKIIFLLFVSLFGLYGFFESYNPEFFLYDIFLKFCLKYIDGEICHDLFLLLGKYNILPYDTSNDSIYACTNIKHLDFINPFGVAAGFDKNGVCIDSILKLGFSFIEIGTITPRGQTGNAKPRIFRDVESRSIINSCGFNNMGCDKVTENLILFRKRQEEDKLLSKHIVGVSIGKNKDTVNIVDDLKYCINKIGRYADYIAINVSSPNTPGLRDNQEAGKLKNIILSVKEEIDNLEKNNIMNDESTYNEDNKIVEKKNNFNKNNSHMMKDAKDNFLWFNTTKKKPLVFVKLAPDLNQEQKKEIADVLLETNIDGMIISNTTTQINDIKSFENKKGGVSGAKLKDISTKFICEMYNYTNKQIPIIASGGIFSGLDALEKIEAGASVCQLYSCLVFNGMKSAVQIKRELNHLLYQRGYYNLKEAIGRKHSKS

[5] = P. aeruginosa biofilm formation inhibitors, primary screen, strain PAO1, LB-PBS medium, absorbance 600 nm (AID 1176); conditions: P. aeruginosa PAO1 growth/biofilm, A600, 12 h; higher = more signal
[6] = S. cerevisiae RM11-1a growth modifiers, primary screen, strain RM11-1a, OD600, basal, 24 h (AID 1177); conditions: OD600, 24 h, higher = more signal, called active from +8 up or from −8 down;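 note: cultures grown under basal conditions with no added stressor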
[7] = E. coli acrAB mutant growth effects, primary screen, E. coli filamentation inducers, strain DRC39, OD650, 24 h (AID 1178); conditions: higher = more signal, called active from +8 up or from −8 down;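 note: growth measured as culture turbidity by optical density at 650 nm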
[8] = E. coli acrAB mutant growth effects, primary screen, E. coli filamentation inducers, strain DRC39, OD650, 48 h (AID 1179);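 note: screen aims at cell division blockers that make cells filament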; conditions: E. coli DRC39 delta-acrAB growth, higher = more signal, called active from +8 up or from −8 down
[9] = RPMI8226 myeloma cell viability, profiling panel, resazurin fluorescence, basal, 24 h, PK04 Diversity Set (AID 1180); conditions: higher = more signal;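 note: RPMI8826 multiple myeloma cell line at 5000 cells per well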
[10] = target: E3 ubiquitin-protein ligase XIAP (Homo sapiens) (UniProt P98170); experiment: XIAP binders, primary screen, biophysical, small-molecule microarray, fluorescence 635 nm (AID 1181); conditions: small-molecule microarray binding, higher = more signal;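 note: score merges 667 nm emission and signal to noise over triplicate slides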
E3 ubiquitin-protein ligase XIAP (Homo sapiens), sequence (P98170 whole entry, looked up): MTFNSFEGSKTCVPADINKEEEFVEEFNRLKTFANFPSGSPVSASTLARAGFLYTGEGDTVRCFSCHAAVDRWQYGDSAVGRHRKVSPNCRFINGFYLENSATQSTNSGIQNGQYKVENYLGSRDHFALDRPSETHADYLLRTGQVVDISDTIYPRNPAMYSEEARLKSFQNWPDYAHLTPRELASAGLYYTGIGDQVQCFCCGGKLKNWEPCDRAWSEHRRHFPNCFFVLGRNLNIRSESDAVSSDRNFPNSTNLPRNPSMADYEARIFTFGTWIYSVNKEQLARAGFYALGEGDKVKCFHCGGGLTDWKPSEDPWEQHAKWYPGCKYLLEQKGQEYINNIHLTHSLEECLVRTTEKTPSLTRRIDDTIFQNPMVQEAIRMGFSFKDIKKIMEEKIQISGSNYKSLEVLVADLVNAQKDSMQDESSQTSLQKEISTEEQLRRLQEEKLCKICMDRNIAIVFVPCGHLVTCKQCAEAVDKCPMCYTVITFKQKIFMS

[11] = system: XIP peptide (Xip251-270) binding; experiment: small-molecule binders of XIP peptide, primary screen, biochemical, small-molecule microarray, fluorescence 635/667 nm, 0.1 µg/mL protein (AID 1182); conditions: fluorescent protein binding, 635 nm, higher = more signal, called active from +8 up or from −8 down
[12] = system: XIP peptide (Xip251-270); experiment: small-molecule binders of XIP peptide, primary screen, biochemical, small-molecule microarray, fluorescence 635/667 nm, 0.5 µg/mL protein (AID 1183); conditions: small-molecule microarray binding, fluorescence 635 nm; higher = more signal
[13] = Plasmodium falciparum growth inhibition, primary screen, strain 3D7, DAPI fluorescence, 100 nL (AID 1184);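 note: parasites grown inside human red blood cells in medium with human serum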; conditions: P. falciparum 3D7 growth, 3 d, higher = more signal
[14] = target: Homeobox protein Hox-A13 (Mus musculus) (UniProt Q62424); experiment: inhibitors of HoxA13-DNA binding, primary screen, biochemical, fluorescence polarization, labeled oligonucleotide (AID 1185); conditions: 15 min, higher = more signal, called active from +8 up or from −8 down
Homeobox protein Hox-A13 (Mus musculus), sequence (Q62424 whole entry, looked up): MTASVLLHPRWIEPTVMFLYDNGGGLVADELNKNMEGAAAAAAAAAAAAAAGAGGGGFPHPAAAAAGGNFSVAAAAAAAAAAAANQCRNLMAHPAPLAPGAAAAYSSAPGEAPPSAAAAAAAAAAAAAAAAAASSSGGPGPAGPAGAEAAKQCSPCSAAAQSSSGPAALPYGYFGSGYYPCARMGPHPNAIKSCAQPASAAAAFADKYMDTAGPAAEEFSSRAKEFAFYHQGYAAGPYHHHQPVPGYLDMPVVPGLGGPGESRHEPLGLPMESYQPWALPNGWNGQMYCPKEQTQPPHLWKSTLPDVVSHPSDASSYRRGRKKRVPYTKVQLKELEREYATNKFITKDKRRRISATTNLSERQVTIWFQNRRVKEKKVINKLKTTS

[15] = inhibitors of hydroxyurea-induced Chk1 phosphorylation, primary screen, imaging, HeLa, phospho-Chk1 antibody, percent positive cells (AID 1186); conditions: hydroxyurea-induced phospho-Chk1 immunofluorescence imaging, higher = more signal
[16] = inhibitors of hydroxyurea-induced Chk1 phosphorylation, primary screen, imaging, HeLa, phospho-Chk1 nuclear intensity (AID 1187); conditions: hydroxyurea-induced phospho-Chk1 immunofluorescence imaging, higher = more signal

Row | Structure (SMILES) | z-score [1] | z-score [2] | z-score [3] | composite z-score [4] | z-score [5] | z-score [6] | z-score [7] | z-score [8] | z-score [9] | composite z-score [10] | composite z-score [11] | composite z-score [12] | z-score [13] | z-score [14] | z-score [15] | z-score [16]
1 | CC(C)C(=C=CC[C@H](O)c1cccc(OCCO)c1)C[C@H](O)COCc1ccccc1 | 0.685 | -0.535 (inactive) | 0.0454 (inactive) | -1.25 (inactive) | 0.449 (inactive) | 0.194 (inactive) | 0.339 (inactive) | 0.262 (inactive) | 0.163 | -0.113 | 0.31 (inactive) | -0.376 | -1.49 | -3.93 (inactive) | -0.648 (inactive) | -0.289 (inactive)
2 | COCCOC(=O)N1C(=O)[C@@]2(c3cc(C#Cc4ccc(OC)cc4)ccc31)[C@H](C(=O)N1CCN(c3ncccn3)CC1)[C@H]1C(=O)O[C@H](c3ccccc3)[C@H](c3ccccc3)N1[C@@H]2c1ccc(O)cc1 | -0.221 | 0.558 (inactive) | -1.68 (inactive) | -1.45 (inactive) | 1.42 (inactive) | -0.604 (inactive) | -0.0707 (inactive) | 1.09 (inactive) | 0.0808 | 0.134 | 0.0853 (inactive) | 0.481 | -1.38 | 0.261 (inactive) | -0.0134 (inactive) | -0.454 (inactive)
3 | CCCCCCCCCCC(O)C1C=CC2C(=O)N(Cc3ccccc3)C(=O)C2N1n1cnnc1 (centres undefined) | -1.17 | -0.472 (inactive) | -1.39 (inactive) | -1.2 (inactive) | -0.541 (inactive) | -0.623 (inactive) | -0.845 (inactive) | -0.592 (inactive) | -1.15 | -0.0085 | 0.109 (inactive) | 0.609 | -1.08 | -2.2 (inactive) | 0.577 (inactive) | -0.034 (inactive)
4 | O=C1C=CC(=O)[C@@H]2CC(COc3ccccc3)=C3[C@@H](CCc4ccccc4)OB(O)C[C@@H]3[C@H]12 | -0.814 | -6.89 (inactive) | -0.971 (inactive) | -2.68 (inactive) | 0.212 (inactive) | -0.234 (inactive) | -0.569 (inactive) | -0.422 (inactive) | -0.664 | 0.0767 | -0.193 (inactive) | 0.433 | -1.73 | -5.92 (inactive) | -0.042 (inactive) | 0.528 (inactive)
5 | O=C1O[C@H](c2ccccc2)[C@H](c2ccccc2)N2[C@H]1[C@@H](C(=O)O)[C@]1(C(=O)Nc3ccc(C#CC4=CCCCC4)cc31)[C@H]2c1ccc(OCCO)cc1 | 0.732 | 0.0899 (inactive) | 0.533 (inactive) | -14.1 (active) | 3.39 (inactive) | 1.26 (inactive) | 0.668 (inactive) | -0.175 (inactive) | -0.219 | -0.271 | 0.4 (inactive) | 0.813 | -0.656 | -5.08 (inactive) | 0.222 (inactive) | -0.0216 (inactive)
6 | COC(=O)[C@@]1(Cc2ccc(OC)cc2)[C@H]2c3cc(C(=O)N4CCCC4)n(Cc4cc(F)cc5c4OCOC5)c3C[C@H]2CN1C(=O)c1ccccc1 | -1.47 | 0.433 (inactive) | -5.86 (inactive) | -0.607 (inactive) | 0.687 (inactive) | -0.334 (inactive) | -1.32 (inactive) | -1.24 (inactive) | -3.53 | 0.389 | 0.365 (inactive) | 0.857 | -1.72 | -6.08 (inactive) | 0.127 (inactive) | -0.271 (inactive)
7 | CC(C)CNC(=O)[C@@]1(c2ccc([N+](=O)[O-])cc2)CC(=O)N(CC23CC4CC(CC(C4)C2)C3)[C@@H]1c1ccc(CO)cc1I | -2.55 | 0.431 (inactive) | -2.77 (inactive) | 0.989 (inactive) | 1.9 (inactive) | 1.69 (inactive) | -0.507 (inactive) | -0.91 (inactive) | -3.94 | -0.144 | 0.106 (inactive) | 0.719 | -0.534 | -3.42 (inactive) | -0.264 (inactive) | -0.135 (inactive)
8 | CCOc1cc(C(O)C2C=CC3C(=O)N(c4ccccc4)C(=O)C3N2Nc2ccc([N+](=O)[O-])cc2)ccc1O (centres undefined) | -0.506 | -0.571 (inactive) | -0.669 (inactive) | 0.377 (inactive) | 0.878 (inactive) | -0.864 (inactive) | -0.763 (inactive) | -0.709 (inactive) | -0.901 | -0.127 | -0.394 (inactive) | 0.546 | -1.76 | -5.51 (inactive) | 0.555 (inactive) | -0.452 (inactive)
9 | COC(=O)[C@@]1(Cc2ccc(F)cc2)[C@H]2c3cc(C(=O)N4CCCC4)n(Cc4cccc5ccccc45)c3C[C@H]2CN1C(=O)c1ccccc1 | -0.296 | 1.28 (inactive) | -1.53 (inactive) | -0.422 (inactive) | 0.784 (inactive) | 0.0161 (inactive) | -1.11 (inactive) | -0.974 (inactive) | -1.25 | 0.487 | 0.702 (inactive) | 0.0322 | -1.74 | -4.87 (inactive) | -0.704 (inactive) | -0.576 (inactive)
